# Compounds with a hit are over-represented: about 7.4% of the library has one in this group of screens.
# Rab9 promoter act = qHTS Assay for Rab9 Promoter Activators | Huh7 Rab9 promoter-luciferase reporter, luminescence, 24 h | AID 485297, 2010 | Potency, µM (doses to about 9.22 µM), for the others: top-dose activation, negative = inhibition, usual class: activators | 320,000 tested, 2.8% active; also: % of control where 0% means no effect; nearly all actives have a fitted effect of over 60% in size
#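 Stable Rab9-luc Huh7, 1500 cells/well, 2 h settle; cmpd in DMSO, 24 h, 37 °C/5% CO2; luciferase reagent 10 min RT; luminescence.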
# ELG1 genotoxic = qHTS screen for small molecules that induce genotoxicity in human embryonic kidney (HEK293T) cells expressing luciferase-tagged ELG1 | HEK293T ELG1-luciferase reporter, luminescence, 16 h | Potency, µM (titrated, usually from 46 µM), without a hit: at the top dose activity change, positive = activation, actives largely listed as activators | 330,000 tested, 1.3% active; also: % of control where 0% means no effect; nearly all actives have a fitted effect of over 60% in size
#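 After overnight (16 hr) compound treatment at 37 °C, ELG1-luciferase HEK293T cells were lysed with ONE-Glo; luminescence quantified 30 min later at room temperature.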
# SMN2 splice enh = qHTS Assay for Enhancers of SMN2 Splice Variant Expression; HEK293 SMN2-luciferase splicing reporter, luminescence, 30-36 h; Potency, µM (doses to about 46.1 µM), for the others: top-dose activity change, positive = activation, actives largely listed as activators; 210,000 tested, 2.8% active; also: % of control where 0% means no effect; nearly all actives have a fitted effect of over 55% in size
#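 HEK293 cells carry an SMN2 minigene-luciferase reporter in which exon 7 inclusion puts luciferase in frame. Cells were seeded at 2000 cells/well, attached for 10-12 hours, then exposed to compounds for 30-36 hours at 37C before ONE-Glo luminescence.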
# FLuc counter = qHTS profiling assay for firefly luciferase inhibitor/activator using purifed enzyme and Km concentrations of substrates (counterscreen for miR-21 project) | purified FLuc, Km substrates, luminescence inhibition | Potency, µM (top dose mostly 57.5 µM), for inactives: at the top dose activity change, negative = inhibition, usual class: inhibitors | 360,000 tested, 6.9% active | AID 588342, 2011;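 also: plate controls were vehicle for no effect and reference inhibitor for full effect; nearly all actives have a fitted effect of over 55% in size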
# Target sequence (P08659 whole entry, looked up): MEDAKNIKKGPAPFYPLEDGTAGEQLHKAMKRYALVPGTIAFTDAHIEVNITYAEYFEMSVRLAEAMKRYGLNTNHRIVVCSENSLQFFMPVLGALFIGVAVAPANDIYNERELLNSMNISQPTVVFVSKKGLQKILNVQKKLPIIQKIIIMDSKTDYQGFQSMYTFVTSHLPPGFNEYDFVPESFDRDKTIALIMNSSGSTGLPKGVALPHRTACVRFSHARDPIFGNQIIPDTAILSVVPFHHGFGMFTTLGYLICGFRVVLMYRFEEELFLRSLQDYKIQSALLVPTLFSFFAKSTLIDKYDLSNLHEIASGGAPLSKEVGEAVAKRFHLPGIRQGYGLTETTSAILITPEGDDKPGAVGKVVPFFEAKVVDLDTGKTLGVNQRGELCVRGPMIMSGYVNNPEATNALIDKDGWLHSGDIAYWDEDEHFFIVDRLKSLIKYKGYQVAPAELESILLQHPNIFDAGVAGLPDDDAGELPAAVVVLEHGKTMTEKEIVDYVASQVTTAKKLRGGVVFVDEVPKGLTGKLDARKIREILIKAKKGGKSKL
#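 Biochemical qHTS of compounds, final roughly 60 µM downward over six points, against 10 nM purified firefly luciferase using Km concentrations of substrates (10 uM D-luciferin, 10 uM ATP) in Tris acetate pH 7.5 buffer; luminescence output.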
# KinaseGlo FLuc = Counterscreen for Luciferase (Kinase-Glo TM) Inhibition; 200,000 tested, 0.28% active; Kinase-Glo luciferase, ATP luminescence, 8 min; Potency, µM (top dose mostly 38.3 µM), without a hit: at the top dose activity change, negative = inhibition, usual class: inhibitors; also: % is scaled to controls: 0 for no effect and ±100 for the full control effect; nearly all actives have a fitted effect of over 60% in size
#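 Substrate mix (final 50 mM imidazole pH 7.2, 50 mM KCl, 7 mM MgCl2, 10 uM ATP, 0.01% Tween 20, 0.05% BSA) plus pin-tool compound, then Kinase-Glo detection mix; 8 min ambient, luminescence read.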
# NPC1 prom act = qHTS Assay for NPC1 Promoter Activators; Huh7 NPC1 promoter luciferase reporter, 24 h; Potency, µM (titrated, usually from 9.22 µM), for inactives: top-dose activation, actives largely listed as activators; 320,000 tested, 2.4% active; AID 485313, 2010; also: % of control where 0% means no effect; nearly all actives have a fitted effect of over 60% in size
#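 Luminescence from an NPC1 promoter-driven luciferase reporter in stably transfected Huh7 cells was measured after 24 h compound treatment at 37 °C, followed by 10 min ambient incubation with luciferase detection reagent.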
# * marks the source's active call; other numbers are inactive results; ? = inconclusive; nt = not tested or not shown; [ ] = dose if it differs, or a comment. Calls follow the shape of the dose curve; as a rule, active = well fitted curve in the direction sought with a large enough effect; inconclusive = small, poorly fitted or top-dose-only effect, or another doubt; inactive = no such curve, though single readings can be large; an effect the other way counts as inactive or inconclusive. Potency is read from the fitted curve at half-maximal effect.
SMILES,Rab9 promoter act,ELG1 genotoxic,SMN2 splice enh,FLuc counter,KinaseGlo FLuc,NPC1 prom act
Cc1ccc(C(C)C)c(OCC(=O)Nc2cccc(S(=O)(=O)NC3=NCCCCC3)c2)c1,-1.3%,-19.3%,nt,0.2%,nt,0.3%
CC(=O)Oc1ccc(C(=O)Nc2ccc(C3(C#N)CCCC3)cc2)cc1,2µM*,4.5%,nt,?,nt,1.26µM*
COc1ccccc1C(=O)C1CCCN(C(=O)c2cn3cc(Cl)ccc3n2)C1 (stereo not given),-2.6%,2.5%,nt,13.5µM*,-3.1%,-4.1%
Cc1c(NC(=O)c2cccc(NC(=O)COc3ccccc3C#N)c2)c(=O)n(-c2ccccc2)n1C,3.98µM*,-3.3%,nt,1.35µM*,nt,2.24µM*
COc1ccc(CCNC(=O)c2cc(-c3ccc(C)c(C)c3O)n[nH]2)cc1OC,0.2%,-12.9%,-32.1%,?,8.7%,-1.4%
c1ccc2oc(NC3=NCN(C4CCCCC4)CN3)nc2c1,?,?,nt,?,nt,2.51µM*
Cc1ccc(NC(=O)c2nnn(-c3cc(C)cc(C)c3)c2N)cc1,-4.7%[1.84 µM],4.1%,-6.6%,?,-2.4%,16.2%
Cc1cccc(Nc2nnc(SCC(=O)Nc3ccc(C(=O)O)cc3)s2)c1,-0.4%,-3.5%,18.0%,1.69µM*,-11.0%,20.8%
CCOC(=O)c1sc(=NC(=O)C2CC2)n(C)c1C,3.3%,6.6%,-2.9%,2.7%,1.4%,-1.0%
COc1ccc(C(=O)/C=C/Nc2ccc(C)cn2)cc1OC,1.58µM*,?,11.2µM*,8.49µM*,1.6%,2.24µM*
Cc1noc(C)c1C(=O)N1CCC2(CC1)CN(c1ccccn1)C2,nt,nt,-13.6%,nt,-3.3%,nt
CCc1c(C)sc(NC(=O)c2cc(C)on2)c1C#N,?,?,26.1%,12µM*,-1.2%,?
O=C(Nc1ccc(F)cc1)Nc1csc2c1CCCC2,nt,nt,-9.1%,?,nt,nt
Cc1ccc2oc(-c3cc(NC(=O)Cc4ccccc4)ccc3Cl)nc2c1,nt,nt,6.2%,-14.9%,nt,nt
CCCOc1ccc(C2=NC(c3ccc(F)cc3)=Nc3ccc(OC)cc3N2)cc1,nt,nt,13.4%,-16.8%,nt,nt
CCN(CC)S(=O)(=O)c1ccc(C(=O)NCCc2ccccn2)cc1,18.3%,10.5%,15.4%,-7.8%,0.4%,1.2%
CC(=O)N1CCN(c2nc3ccc(Br)cc3s2)CC1,?,?,nt,15.1µM*,nt,3.16µM*
COC(=O)c1ccccc1NC(=O)c1ccccc1OC,-1.9%,-3.8%,-12.6%,0.3%,-4.6%,-0.8%
COc1ccc(C2=C(C(C)=O)Sc3nnc(-c4ccc(Cl)cc4)n3N2C(C)=O)cc1OC,nt,nt,nt,0.0%,nt,nt
Cc1ccc(NC(=O)c2ccc(S(=O)(=O)N3CCCCCC3)cc2)nc1,8.2%,-3.1%,nt,?,nt,3.0%
COc1ccc2c(c1)c1c(c(=O)n(-c3cccc(C)c3)c(=O)n1CC(=O)NCC1CCCO1)n2C (stereo not given),nt,nt,nt,-0.3%,nt,nt
CCCCCOc1ccc(Cn2ccnc2)cc1[N+](=O)[O-],10.5%,?,-44.2%,?,1.6%,9.7%
C=CCn1cccc(C(=O)Nc2ccc(C)cc2)c1=O,2.82µM*,?,nt,10.7µM*,nt,4.47µM*
Brc1cccc(Nc2nc(-c3cccnc3)cs2)c1,21.3%,?,nt,9.53µM*,nt,?
COc1ccccc1/C=C/c1ccc2cccc(O)c2n1,?,20.6µM*,nt,4.78µM*,nt,?
SMILES,Rab9 promoter act,ELG1 genotoxic,SMN2 splice enh,FLuc counter,KinaseGlo FLuc,NPC1 prom act
CCOc1ccc(NC(=O)c2cccc3c2C(=O)N(Cc2cccnc2)C3)cc1,5.1%,?,17.9%,8.49µM*,0.5%,0.9%
Cc1nnc2ccc(-c3cccc(NS(=O)(=O)c4cc(F)ccc4F)c3)nn12,0.7%,2.0%,nt,0.1%,nt,-13.0%
CC(=O)Nc1nonc1NC(=O)c1ccc(C(C)(C)C)cc1,3.55µM*,19.2%,?,?,4.5%,?
O=C(CSc1ccc2nnc(CCNS(=O)(=O)c3ccccc3)n2n1)Nc1ccccc1C(F)(F)F,nt,nt,nt,-6.0%,nt,nt
CN(c1ccccc1C(=O)Nc1ccc2c(c1)OCCO2)S(C)(=O)=O,10.0%,0.6%,-8.6%,2.5%,2.0%,-1.3%
Cc1cc(NC(=O)c2sc3ccccc3c2O)no1,3.16µM*,10.3µM*,nt,9.53µM*,nt,1.58µM*
COc1ccc(-c2csc(C3=C(O)CN(C(C)C)C3=N)n2)cc1OC,4.1%,?,7.4%,10.7µM*,0.0%,-3.3%
Cc1ccccc1C(=O)O/N=C(\N)Cc1cccs1,?,?,nt,12µM*,nt,?
COc1ccccc1NC(=O)CSC1=Nc2ccccc2N=C(c2ccc(F)cc2)C1,nt,nt,nt,-11.3%,nt,nt
CC(C)(C)C(=O)O/N=C(\N)c1c(Cl)cccc1Cl,-1.5%,-2.9%,nt,0.1%,nt,0.5%
CCOC(=O)c1cccc(NC(=O)CC2C(=O)N(c3ccc(Cl)cc3)C(=O)N2C2CCCC2)c1 (stereo not given),nt,nt,nt,-14.0%,nt,nt
COc1ccc2c(c1)C(=O)[C@@H](OC(=O)Nc1ccc(C)c(Br)c1)[C@H](c1ccc(OC)c(Br)c1)O2,nt,nt,-11.5%,nt,1.7%,nt
CCOC(=O)C1=NN(c2ccc(Cl)cc2)C(=O)C1,?,?,nt,9.53µM*,nt,?
COc1ccc(N2CCN(c3csc4ccc(Cl)cc4c3=O)CC2)cc1,nt,nt,nt,-20.0%,nt,nt
O=C(CN1CCN(Cc2ccccc2Cl)CC1)N/N=C/C=C/c1ccco1,-3.0%,2.7%,nt,-1.4%,nt,-3.6%
COc1cccc(Cn2c(=O)n(Cc3ccccc3)c(=O)c3c2c2cc(OC)ccc2n3C)c1,nt,nt,nt,-1.8%,nt,nt
Cc1cn2c(=O)cc(COC(=O)c3cccc(NC(=O)c4ccc(C(C)(C)C)cc4)c3)nc2s1,nt,nt,nt,0.757µM*,nt,nt
CCN1CCN(Cc2ccc(NC(=O)Nc3ccccc3OC)cc2)CC1,?,18.4µM*,nt,10.7µM*,4.0%,?
Cc1ccc(/C=N/Nc2cc(C)nc(NCc3ccccc3)n2)cc1,-5.5%,-5.4%,nt,10.7µM*,nt,-1.9%
COc1ccc(-c2cc(CS(=O)(=O)c3ccccc3)on2)cc1,3.16µM*,?,17.8µM*,10.7µM*,1.2%,3.16µM*
Cc1nnc2c3ccccc3c(-c3ccc(O)cc3)nn12,-4.6%,?,28.6%,-0.1%,5.2%,-2.9%
